Assays:
Experiment in all cases: DAPPL (digital affinity profiling via proximity ligation, sequencing); 10 mM Tris-HCl pH 7.5, 50 mM NaCl, 1 mM DTT, 4% glycerol, room temperature, 30 min; GST-TFs on glutathione beads, 16-mer random dsDNA library, 0.1% formaldehyde crosslink after washing; high values mean tight binding
FEV = target: T1, FEV (Homo sapiens, UniProt Q99581 1-238); details: protein: recombinant; tags: N-terminal GST; dsDNA, one strand shown
T1 sequence: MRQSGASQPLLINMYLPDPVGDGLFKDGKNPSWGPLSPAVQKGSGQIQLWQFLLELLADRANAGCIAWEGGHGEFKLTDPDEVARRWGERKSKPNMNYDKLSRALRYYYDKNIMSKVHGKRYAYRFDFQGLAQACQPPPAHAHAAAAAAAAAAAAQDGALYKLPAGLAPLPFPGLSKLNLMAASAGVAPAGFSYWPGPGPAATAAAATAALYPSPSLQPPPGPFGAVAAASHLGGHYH
Summary of the method: (§1)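 Sequencing on an Illumina NextSeq500 followed washing, crosslinking with 0.1% formaldehyde, proximity ligation (BsaI/T4 ligase, 1 h, 37 °C) and PCR amplification of pools that had been incubated for 30 min at room temperature with 200 nmole of a random double-stranded 16-mer DNA library in Tris/NaCl/DTT/glycerol buffer. Each pool held DNA-barcoded human transcription factors, expressed in yeast as GST fusions and captured on glutathione beads, plus a tag-only sample. Binding signal is a hexamer's read frequency for a factor divided by its frequency in the tag-only sample.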

ETV5 = ETV5 (Homo sapiens, UniProt P41161 1-510); details: protein: recombinant; tags: N-terminal GST; dsDNA, one strand shown
ETV5, sequence (P41161 whole entry): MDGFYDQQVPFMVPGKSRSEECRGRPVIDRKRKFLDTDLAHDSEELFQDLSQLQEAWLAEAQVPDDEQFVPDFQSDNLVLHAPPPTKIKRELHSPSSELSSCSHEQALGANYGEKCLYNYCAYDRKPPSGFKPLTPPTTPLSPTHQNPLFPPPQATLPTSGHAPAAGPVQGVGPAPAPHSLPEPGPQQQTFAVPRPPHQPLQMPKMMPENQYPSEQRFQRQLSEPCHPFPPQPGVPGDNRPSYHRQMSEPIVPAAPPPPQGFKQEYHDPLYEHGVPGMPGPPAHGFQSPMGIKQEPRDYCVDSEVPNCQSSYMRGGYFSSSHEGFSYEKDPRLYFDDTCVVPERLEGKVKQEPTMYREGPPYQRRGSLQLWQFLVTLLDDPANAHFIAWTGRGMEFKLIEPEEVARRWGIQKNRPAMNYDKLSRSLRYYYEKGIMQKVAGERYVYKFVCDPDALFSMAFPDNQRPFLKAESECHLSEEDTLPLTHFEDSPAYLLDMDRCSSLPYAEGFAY
Summary of the method: as §1

HSF1 = HSF1 (Homo sapiens, UniProt Q00613 1-529); details: protein: recombinant; tags: N-terminal GST; chain copies: 3; dsDNA, one strand shown
HSF1, sequence (Q00613 whole entry): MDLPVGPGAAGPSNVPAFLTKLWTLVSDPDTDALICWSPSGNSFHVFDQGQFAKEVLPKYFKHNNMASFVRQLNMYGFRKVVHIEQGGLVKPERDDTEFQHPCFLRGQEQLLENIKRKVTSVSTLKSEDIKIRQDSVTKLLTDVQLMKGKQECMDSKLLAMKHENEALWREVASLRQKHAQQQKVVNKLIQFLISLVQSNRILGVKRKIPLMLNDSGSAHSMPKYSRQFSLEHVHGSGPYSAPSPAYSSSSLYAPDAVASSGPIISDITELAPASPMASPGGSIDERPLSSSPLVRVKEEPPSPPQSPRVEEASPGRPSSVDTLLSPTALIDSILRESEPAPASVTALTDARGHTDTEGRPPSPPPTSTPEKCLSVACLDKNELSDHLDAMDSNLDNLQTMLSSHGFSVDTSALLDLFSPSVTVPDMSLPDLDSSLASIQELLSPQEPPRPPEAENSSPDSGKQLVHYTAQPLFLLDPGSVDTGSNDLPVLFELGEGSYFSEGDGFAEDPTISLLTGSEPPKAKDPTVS
Summary of the method: as §1

SPIC = target: T2, SPIC (Homo sapiens, UniProt Q8N5J4 1-248); details: protein: recombinant; tags: N-terminal GST; dsDNA, one strand shown
T2 sequence: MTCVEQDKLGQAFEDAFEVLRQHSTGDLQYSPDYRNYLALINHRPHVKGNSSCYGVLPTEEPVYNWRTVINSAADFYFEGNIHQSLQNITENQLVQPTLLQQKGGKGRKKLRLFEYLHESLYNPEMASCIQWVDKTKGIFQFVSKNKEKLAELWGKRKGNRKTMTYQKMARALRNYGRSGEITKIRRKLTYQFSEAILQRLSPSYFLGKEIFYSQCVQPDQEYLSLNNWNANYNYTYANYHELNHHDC
Summary of the method: as §1

ELF4 = ELF4 (Homo sapiens, UniProt Q99607 1-663); details: protein: recombinant; tags: N-terminal GST; dsDNA, one strand shown
ELF4, sequence (Q99607 whole entry): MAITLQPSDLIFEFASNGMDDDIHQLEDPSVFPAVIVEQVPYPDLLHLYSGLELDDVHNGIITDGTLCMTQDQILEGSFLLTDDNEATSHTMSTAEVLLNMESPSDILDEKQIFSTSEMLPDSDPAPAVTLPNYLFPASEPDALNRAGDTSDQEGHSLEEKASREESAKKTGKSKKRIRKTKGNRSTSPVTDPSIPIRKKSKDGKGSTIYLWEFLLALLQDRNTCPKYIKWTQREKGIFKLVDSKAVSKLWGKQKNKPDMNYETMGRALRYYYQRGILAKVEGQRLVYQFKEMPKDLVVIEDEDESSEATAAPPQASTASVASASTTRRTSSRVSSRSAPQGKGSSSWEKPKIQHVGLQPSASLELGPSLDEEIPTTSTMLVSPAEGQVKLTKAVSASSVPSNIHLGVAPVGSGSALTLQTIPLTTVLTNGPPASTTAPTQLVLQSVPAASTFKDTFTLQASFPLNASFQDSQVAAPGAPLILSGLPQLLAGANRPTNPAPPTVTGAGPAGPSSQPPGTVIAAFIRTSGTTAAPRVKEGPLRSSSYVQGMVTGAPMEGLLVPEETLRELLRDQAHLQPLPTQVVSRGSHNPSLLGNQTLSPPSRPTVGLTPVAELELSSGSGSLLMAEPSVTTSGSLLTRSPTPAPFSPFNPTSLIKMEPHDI
Summary of the method: as §1

ELK4 = target: T3, ELK4 (Homo sapiens, UniProt P28324-2 1-405); details: protein: recombinant; tags: N-terminal GST; dsDNA, one strand shown
T3 sequence: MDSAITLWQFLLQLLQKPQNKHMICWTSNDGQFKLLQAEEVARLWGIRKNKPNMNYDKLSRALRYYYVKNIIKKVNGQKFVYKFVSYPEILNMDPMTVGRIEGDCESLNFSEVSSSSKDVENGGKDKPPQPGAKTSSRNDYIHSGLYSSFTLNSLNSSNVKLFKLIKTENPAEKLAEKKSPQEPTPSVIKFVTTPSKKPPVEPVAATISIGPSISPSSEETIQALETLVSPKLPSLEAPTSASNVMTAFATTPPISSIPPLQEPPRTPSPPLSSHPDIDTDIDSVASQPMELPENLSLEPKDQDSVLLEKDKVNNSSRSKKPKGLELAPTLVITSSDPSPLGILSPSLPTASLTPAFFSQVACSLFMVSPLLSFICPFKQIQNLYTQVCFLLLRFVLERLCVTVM
Summary of the method: as §1

ETV2 = target: T4, ETV2 (Homo sapiens, UniProt O00321 1-342); details: protein: recombinant; tags: N-terminal GST; dsDNA, one strand shown
T4 sequence: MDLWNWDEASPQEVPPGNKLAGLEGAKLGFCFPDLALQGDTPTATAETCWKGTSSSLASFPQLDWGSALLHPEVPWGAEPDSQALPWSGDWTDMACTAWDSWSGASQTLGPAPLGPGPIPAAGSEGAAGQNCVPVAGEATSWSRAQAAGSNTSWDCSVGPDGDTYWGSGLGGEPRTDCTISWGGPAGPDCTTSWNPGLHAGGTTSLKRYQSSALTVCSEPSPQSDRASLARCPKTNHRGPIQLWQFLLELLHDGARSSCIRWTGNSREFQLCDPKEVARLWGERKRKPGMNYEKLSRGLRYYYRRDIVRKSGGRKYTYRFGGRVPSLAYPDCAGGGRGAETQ
Summary of the method: as §1

ELF3 = target: T5, ELF3 (Homo sapiens, UniProt P78545 1-371); details: protein: recombinant; tags: N-terminal GST; dsDNA, one strand shown
T5 sequence: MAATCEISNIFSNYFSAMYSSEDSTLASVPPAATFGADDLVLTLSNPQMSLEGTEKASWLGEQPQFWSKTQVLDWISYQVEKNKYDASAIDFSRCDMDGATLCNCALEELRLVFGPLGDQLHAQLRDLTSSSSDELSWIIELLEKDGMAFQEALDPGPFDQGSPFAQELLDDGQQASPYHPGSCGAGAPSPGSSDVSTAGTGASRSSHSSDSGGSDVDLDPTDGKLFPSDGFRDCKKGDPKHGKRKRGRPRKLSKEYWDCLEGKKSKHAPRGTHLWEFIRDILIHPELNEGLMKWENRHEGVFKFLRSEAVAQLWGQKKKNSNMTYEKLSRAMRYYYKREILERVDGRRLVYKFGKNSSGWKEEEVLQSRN
Summary of the method: as §1

CRX = CRX (Homo sapiens, UniProt O43186 1-299); details: protein: recombinant; tags: N-terminal GST; dsDNA, one strand shown
CRX, sequence (O43186 whole entry): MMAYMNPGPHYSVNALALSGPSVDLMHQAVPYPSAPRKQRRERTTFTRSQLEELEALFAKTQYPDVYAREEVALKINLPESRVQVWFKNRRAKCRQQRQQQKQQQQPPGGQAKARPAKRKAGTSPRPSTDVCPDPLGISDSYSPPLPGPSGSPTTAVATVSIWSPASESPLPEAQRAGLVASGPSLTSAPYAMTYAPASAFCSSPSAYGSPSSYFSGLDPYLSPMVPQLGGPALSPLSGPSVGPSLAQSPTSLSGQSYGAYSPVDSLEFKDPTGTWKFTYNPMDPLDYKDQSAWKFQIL
Summary of the method: as §1

ETV1 = ETV1 (Homo sapiens, UniProt P50549 1-477); details: protein: recombinant; tags: N-terminal GST; dsDNA, one strand shown
ETV1, sequence (P50549 whole entry): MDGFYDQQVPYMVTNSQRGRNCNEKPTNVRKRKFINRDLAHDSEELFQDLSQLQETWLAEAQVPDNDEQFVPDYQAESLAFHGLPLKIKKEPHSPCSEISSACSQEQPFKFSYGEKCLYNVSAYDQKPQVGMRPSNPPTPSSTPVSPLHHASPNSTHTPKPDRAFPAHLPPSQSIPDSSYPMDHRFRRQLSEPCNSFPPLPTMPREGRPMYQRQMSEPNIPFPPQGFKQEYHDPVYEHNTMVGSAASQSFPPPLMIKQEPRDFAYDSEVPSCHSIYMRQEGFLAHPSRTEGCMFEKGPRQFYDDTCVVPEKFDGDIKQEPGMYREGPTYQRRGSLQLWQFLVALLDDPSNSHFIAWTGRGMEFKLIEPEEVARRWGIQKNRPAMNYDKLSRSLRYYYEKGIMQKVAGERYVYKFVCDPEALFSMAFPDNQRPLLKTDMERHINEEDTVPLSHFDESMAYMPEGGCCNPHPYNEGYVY
Summary of the method: as §1

ERF = target: T6, ERF (Homo sapiens, UniProt P50548 1-548); details: protein: recombinant; tags: N-terminal GST; dsDNA, one strand shown
T6 sequence: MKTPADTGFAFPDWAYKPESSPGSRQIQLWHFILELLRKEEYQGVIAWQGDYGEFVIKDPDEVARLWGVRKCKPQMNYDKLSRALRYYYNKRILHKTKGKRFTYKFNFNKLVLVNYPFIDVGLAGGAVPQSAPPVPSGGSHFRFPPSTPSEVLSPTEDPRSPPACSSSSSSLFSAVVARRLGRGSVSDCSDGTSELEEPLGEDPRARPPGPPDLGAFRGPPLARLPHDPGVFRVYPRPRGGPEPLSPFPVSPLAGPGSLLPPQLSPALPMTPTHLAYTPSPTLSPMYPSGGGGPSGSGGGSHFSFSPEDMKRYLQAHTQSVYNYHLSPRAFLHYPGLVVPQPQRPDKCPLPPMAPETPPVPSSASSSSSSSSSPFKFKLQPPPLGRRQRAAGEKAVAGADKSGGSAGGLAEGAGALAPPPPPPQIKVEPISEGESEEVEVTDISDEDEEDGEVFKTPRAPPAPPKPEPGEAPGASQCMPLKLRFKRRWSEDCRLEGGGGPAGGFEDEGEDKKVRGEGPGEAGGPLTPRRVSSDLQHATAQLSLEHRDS
Summary of the method: as §1

ETV3L = target: T7, ETV3L (Homo sapiens, UniProt Q6ZN32 1-361); details: protein: recombinant; tags: N-terminal GST; dsDNA, one strand shown
T7 sequence: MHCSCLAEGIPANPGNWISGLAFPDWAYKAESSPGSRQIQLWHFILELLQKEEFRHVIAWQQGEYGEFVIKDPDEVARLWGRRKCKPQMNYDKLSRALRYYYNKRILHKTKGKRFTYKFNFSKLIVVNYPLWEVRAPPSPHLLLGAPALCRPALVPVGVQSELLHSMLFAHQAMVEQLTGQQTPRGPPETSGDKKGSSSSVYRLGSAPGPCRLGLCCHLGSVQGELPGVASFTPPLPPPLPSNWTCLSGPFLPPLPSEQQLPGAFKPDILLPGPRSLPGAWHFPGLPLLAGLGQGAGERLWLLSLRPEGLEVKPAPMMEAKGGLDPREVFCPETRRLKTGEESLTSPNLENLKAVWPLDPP
Summary of the method: as §1

ETS2 = target: T8, ETS2 (Homo sapiens, UniProt P15036 1-469); details: protein: recombinant; tags: N-terminal GST; dsDNA, one strand shown
T8 sequence: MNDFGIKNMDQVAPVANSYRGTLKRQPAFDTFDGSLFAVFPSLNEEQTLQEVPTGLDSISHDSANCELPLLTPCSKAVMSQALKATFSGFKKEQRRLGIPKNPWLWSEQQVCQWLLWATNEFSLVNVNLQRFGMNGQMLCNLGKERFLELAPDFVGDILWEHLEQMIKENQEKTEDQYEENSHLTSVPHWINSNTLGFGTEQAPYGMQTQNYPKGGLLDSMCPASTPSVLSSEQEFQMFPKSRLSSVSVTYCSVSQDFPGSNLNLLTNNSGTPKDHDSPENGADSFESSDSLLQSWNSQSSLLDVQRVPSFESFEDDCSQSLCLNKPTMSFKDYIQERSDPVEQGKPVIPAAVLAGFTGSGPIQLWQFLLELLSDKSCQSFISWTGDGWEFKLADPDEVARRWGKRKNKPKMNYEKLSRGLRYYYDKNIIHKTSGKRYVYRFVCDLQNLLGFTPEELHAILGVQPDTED
Summary of the method: as §1

SPDEF = target: T9, SPDEF (Homo sapiens, UniProt O95238 1-335); details: protein: recombinant; tags: N-terminal GST; dsDNA, one strand shown
T9 sequence: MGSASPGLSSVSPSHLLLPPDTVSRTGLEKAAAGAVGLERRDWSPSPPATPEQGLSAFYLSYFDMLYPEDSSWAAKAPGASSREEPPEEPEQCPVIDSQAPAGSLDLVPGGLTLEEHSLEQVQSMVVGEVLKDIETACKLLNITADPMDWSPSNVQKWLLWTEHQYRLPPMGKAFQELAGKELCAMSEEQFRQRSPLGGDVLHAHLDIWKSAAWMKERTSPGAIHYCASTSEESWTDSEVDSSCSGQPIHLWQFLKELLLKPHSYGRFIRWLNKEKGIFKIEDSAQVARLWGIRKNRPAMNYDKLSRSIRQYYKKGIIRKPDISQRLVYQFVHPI
Summary of the method: as §1

ETV7 = target: T10, ETV7 (Homo sapiens, UniProt Q9Y603 1-341); details: protein: recombinant; tags: N-terminal GST; dsDNA, one strand shown
T10 sequence: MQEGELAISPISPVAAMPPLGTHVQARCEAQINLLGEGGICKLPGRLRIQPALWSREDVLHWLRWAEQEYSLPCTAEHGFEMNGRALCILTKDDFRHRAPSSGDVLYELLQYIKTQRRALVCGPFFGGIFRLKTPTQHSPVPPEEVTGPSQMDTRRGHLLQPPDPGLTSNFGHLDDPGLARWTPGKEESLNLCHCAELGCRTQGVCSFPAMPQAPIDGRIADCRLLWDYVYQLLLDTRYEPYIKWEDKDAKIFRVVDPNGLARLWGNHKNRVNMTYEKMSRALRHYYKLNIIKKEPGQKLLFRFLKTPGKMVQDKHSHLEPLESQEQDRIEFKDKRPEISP
Summary of the method: as §1

ELF5 = target: T11, ELF5 (Homo sapiens, UniProt Q9UKW6-2 1-255); details: protein: recombinant; tags: N-terminal GST; dsDNA, one strand shown
T11 sequence: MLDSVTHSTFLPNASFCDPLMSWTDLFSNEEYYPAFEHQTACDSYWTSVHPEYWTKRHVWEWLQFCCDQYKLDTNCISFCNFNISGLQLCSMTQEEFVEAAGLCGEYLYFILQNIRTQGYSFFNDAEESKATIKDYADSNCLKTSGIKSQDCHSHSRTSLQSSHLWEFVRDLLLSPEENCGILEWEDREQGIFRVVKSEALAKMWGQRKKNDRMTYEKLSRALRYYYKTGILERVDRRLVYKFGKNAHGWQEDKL
Summary of the method: as §1

ETV3 = target: T12, ETV3 (Homo sapiens, UniProt P41162-2 1-143); details: protein: recombinant; tags: N-terminal GST; dsDNA, one strand shown
T12 sequence: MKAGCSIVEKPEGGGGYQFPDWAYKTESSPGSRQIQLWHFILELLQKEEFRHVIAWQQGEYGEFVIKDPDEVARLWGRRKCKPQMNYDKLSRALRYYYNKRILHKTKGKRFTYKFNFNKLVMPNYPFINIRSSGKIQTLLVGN
Summary of the method: as §1

ETV6 = ETV6 (Homo sapiens, UniProt P41212 1-452); details: protein: recombinant; tags: N-terminal GST; dsDNA, one strand shown
ETV6, sequence (P41212 whole entry): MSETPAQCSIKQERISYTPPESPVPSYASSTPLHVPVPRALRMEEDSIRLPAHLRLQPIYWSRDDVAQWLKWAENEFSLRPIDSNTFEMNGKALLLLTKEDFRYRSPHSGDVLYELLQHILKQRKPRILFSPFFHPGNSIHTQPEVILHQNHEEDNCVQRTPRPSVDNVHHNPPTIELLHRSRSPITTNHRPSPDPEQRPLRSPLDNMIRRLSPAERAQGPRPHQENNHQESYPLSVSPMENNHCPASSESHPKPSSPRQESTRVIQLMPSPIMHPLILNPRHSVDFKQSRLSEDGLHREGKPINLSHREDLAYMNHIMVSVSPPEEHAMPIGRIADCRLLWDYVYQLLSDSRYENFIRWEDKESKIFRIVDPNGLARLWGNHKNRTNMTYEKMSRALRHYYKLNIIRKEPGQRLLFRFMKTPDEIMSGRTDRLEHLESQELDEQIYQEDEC
Summary of the method: as §1

Question: With TCTTCA as the sequence, how does the binding signal (FEV) read?
Answer: The binding signal was 1.15 fold enrichment (6-mer frequency, TF over GST control).

Question: And the binding signal (ETV5)?
Answer: Its binding signal is 1.17 fold enrichment (6-mer frequency, TF over GST control).

Question: And the binding signal (HSF1)?
Answer: Its binding signal is 1.24 fold enrichment (6-mer frequency, TF over GST control).

Question: What about the binding signal (SPIC) of the same sequence?
Answer: Its binding signal is 1.14 fold enrichment (6-mer frequency, TF over GST control).

Question: And the binding signal (ELF4)?
Answer: The binding signal was 1.2 fold enrichment (6-mer frequency, TF over GST control).

Question: What about the binding signal (ELK4) of the same sequence?
Answer: The binding signal was 1.07 fold enrichment (6-mer frequency, TF over GST control).

Question: What about the binding signal (ETV2) of the same sequence?
Answer: The binding signal was 1.18 fold enrichment (6-mer frequency, TF over GST control).

Question: What about the binding signal (ELF3) of the same sequence?
Answer: The binding signal was 1.46 fold enrichment (6-mer frequency, TF over GST control).

Question: What about the binding signal (CRX) of the same sequence?
Answer: The binding signal was 1.14 fold enrichment (6-mer frequency, TF over GST control).

Question: And the binding signal (ETV1)?
Answer: Its binding signal is 1.28 fold enrichment (6-mer frequency, TF over GST control).

Question: And the binding signal (ERF)?
Answer: Its binding signal is 1.29 fold enrichment (6-mer frequency, TF over GST control).

Question: And the binding signal (ETV3L)?
Answer: Its binding signal is 1.37 fold enrichment (6-mer frequency, TF over GST control).

Question: What about the binding signal (ETS2) of the same sequence?
Answer: Its binding signal is 1.11 fold enrichment (6-mer frequency, TF over GST control).

Question: What about the binding signal (SPDEF) of the same sequence?
Answer: The binding signal was 1.25 fold enrichment (6-mer frequency, TF over GST control).

Question: What about the binding signal (ETV7) of the same sequence?
Answer: Its binding signal is 1.13 fold enrichment (6-mer frequency, TF over GST control).

Question: What about the binding signal (ELF5) of the same sequence?
Answer: Its binding signal is 1.16 fold enrichment (6-mer frequency, TF over GST control).

Question: And the binding signal (ETV3)?
Answer: The binding signal was 1.16 fold enrichment (6-mer frequency, TF over GST control).

Question: What about the binding signal (ETV6) of the same sequence?
Answer: Its binding signal is 1.25 fold enrichment (6-mer frequency, TF over GST control).
